Among all 5,500 compounds or so, about 2,000 (36%) were called active. Roughly 18% stayed inconclusive and do not appear here. Rule as the data show it: active = normalized growth mostly below about 0.91 (no sharp cut-off); inconclusive = no clear call, values can overlap the other calls; inactive = mostly above about 0.92. This is one part of the list.
Test: chemical genetic growth profiling, strain panel (AID 1159580);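 also: tested at 20 µM; growth read once vehicle control cultures reached saturation at 30 °C; 1 = growth at the plate median or of vehicle wells; lower values mean less growth of the strain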
Settings: S. cerevisiae deletion strains, growth OD

Measured: normalized growth

C=C/C(C)=C/[C@@]1(C)SC(=O)C(C)=C1O
inactive: locus YAL040C, strain CLN3, active compounds read low 0.998 | locus YCL061C, strain MRC1 (second series), active compounds read low 1 | locus YDR150W, strain NUM1, active compounds read low 1.01 | locus YDR363W, strain ESC2, active compounds read low 1.02 | locus YER002W, strain NOP16, active compounds read low 0.986 | locus YGR078C, strain PAC10, active compounds read low 1.01 | locus YGR229C, strain SMI1, active compounds read low 1.01 | locus YJR075W, strain HOC1, active compounds read low 1 | locus YMR307W, strain GAS1, active compounds read low 0.998 | locus YNL175C, strain NOP13, active compounds read low 0.996 | locus YNL197C, strain WHI3, active compounds read low 1 | locus YNL224C, strain SQS1, active compounds read low 1 | locus YNL322C, strain KRE1, active compounds read low 0.999 | locus YOR083W, strain WHI5 (second series), active compounds read low 0.999

Source: PubChem BioAssay AID1159580 (chemical genetic matrix, 2015)
